Assay outcomes deposited in PubChem BioAssay by several laboratories.
HSF1 inhib – HSF1 inhibition; 0.77% of 300,000 active; AID 2098; NIH3T3-HGL HSE-luciferase, MG132-induced, luminescence 8 h; hits give low values; activity change, negative = inhibition, % at 7.5 µM (by protocol);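 active = more than half of replicate wells show activity change below -50%, luminescence cut by over half; inconclusive = some wells, but at most half, below -50%; inactive = no replicate well below -50%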;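 also: luciferase reports HSF-1 transcriptional activity via heat shock element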
HSP90 refold inh – blocks HSP90-mediated luciferase refolding in reticulocyte lysate; inhibition, % at 5.6 µM; 0.91% of 290,000 active; Rabbit reticulocyte lysate, luciferase refolding luminescence, 3 h;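 active = inhibition above the screen-wide mean plus 3 SD, computed separately per campaign, cut at about 16% in these data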;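 also: inhibitors lower the luminescence because luciferase stays unfolded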
EBV LMP1 NFkB – reduces LMP1-driven NF-kappaB luciferase signal; LMP1-induced NF-kappaB luciferase reporter cells, luminescence; inhibition, % at 12.5 µM; 0.69% of 350,000 active; AID 504558; in the data active = inhibition above about 41%; inconclusive = no clear call, values can overlap the other calls
TROY NFkB inh – TROY signaling inhibition | AID 1347056 | Q293 LMP1-TROYcd NF-kB luciferase reporter, 4 h | 0.98% of 360,000 active | inhibition, % at 10 µM;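 active = compounds whose plate-normalised and pattern-corrected inhibition of the luciferase reporter signal at the single screening dose is 50% or more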
TWEAK-Fn14 inh – inhibitors of TWEAK-Fn14 interaction signaling; TWEAK-stimulated Fn14 reporter cells, luciferase luminescence, 8 h; inhibition, % at 10 µM; 2% of 360,000 active; AID 1159606; in the data active = inhibition above about 50%
HSF-1 act – increases HSF-1 driven luciferase reporter signal; NIH3T3-HGL HSF-1 luciferase reporter, MG132, 8 h; 100% = twice DMSO control signal; activation, % at 9 µM; 1.7% of 300,000 active; AID 504408;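 active = mean replicate activation of at least 50% with a set share of replicates each reaching 50%; inconclusive = only one of those two conditions met; inactive = mean below 50% and too few replicates reaching it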
HSP90 inh confirm – HSP90 inhibition, confirmation assay; 64% of 2,300 active; rabbit reticulocyte lysate, luciferase refolding luminescence, 3 h; shares compounds with HSP90 refold inh; inhibition, % at 5.9 µM; AID 1846; in the data active = inhibition above about 18%
FLuc counter – counter-screen for HSP90 inhibitors: inhibitors of firefly luciferase; shares compounds with HSP90 refold inh; purified native firefly luciferase, luminescence; inhibition, % at 5.9 µM; 48% of 2,300 active;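 active = inhibition above the mean inhibition of all tested sample wells plus 3 SD, cut at about 10% in these data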
Target sequence (P08659 whole entry, looked up): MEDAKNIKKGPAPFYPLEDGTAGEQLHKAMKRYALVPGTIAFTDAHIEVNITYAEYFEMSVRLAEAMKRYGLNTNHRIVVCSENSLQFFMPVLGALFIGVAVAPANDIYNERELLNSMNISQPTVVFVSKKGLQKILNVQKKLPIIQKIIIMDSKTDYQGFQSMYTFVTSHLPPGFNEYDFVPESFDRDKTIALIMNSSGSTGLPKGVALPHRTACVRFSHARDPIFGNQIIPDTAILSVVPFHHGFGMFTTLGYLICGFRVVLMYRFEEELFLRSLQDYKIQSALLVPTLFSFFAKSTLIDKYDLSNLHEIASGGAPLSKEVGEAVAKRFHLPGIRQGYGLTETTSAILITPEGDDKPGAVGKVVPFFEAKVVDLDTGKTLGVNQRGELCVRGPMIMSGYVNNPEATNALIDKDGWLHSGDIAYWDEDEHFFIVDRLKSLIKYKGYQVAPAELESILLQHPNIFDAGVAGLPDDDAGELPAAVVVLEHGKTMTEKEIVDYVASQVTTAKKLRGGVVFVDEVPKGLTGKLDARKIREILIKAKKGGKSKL
Each line names hits and unclear results; the compound was inactive in the other large screens (follow-up assays come after a bar, where shown). This is a sample that favours compounds with a hit; in the whole collection about 4.7% have one here.

CCNC(=S)Nc1cc(OC)c(NC(=O)c2ccco2)cc1OC	none
CC(C)(C)Cc1nnc(NS(=O)(=O)c2ccc([N+](=O)[O-])cc2)s1	none
Cc1ccc(OC(=O)N(C)C[C@@H]2OCc3cn(nn3)CCCC(=O)N([C@@H](C)CO)C[C@H]2C)cc1	none (no result: HSF1 inhib, HSP90 refold inh, HSF-1 act)
CNc1cc(-c2cc(OC)ccc2OC)ncn1	none (no result: HSF1 inhib, HSP90 refold inh, EBV LMP1 NFkB, HSF-1 act)
CN(C)/C=C1/Sc2ccccc2C1=O	HSP90 refold inh 21 | HSP90 inh confirm inactive | FLuc counter inactive
CCOc1ccc(C(=O)Nc2nnc(SCC(=O)NCC3CCCO3)s2)cc1 (stereo not given)	HSP90 refold inh 36, EBV LMP1 NFkB 61, TWEAK-Fn14 inh 69 | HSP90 inh confirm 61 | FLuc counter 44
COc1ccc2cc(-c3cc(C(=O)O)c4ccccc4n3)ccc2c1	HSP90 refold inh 28, EBV LMP1 NFkB 66, TWEAK-Fn14 inh 75 | HSP90 inh confirm 64 | FLuc counter 38
CCCS(=O)(=O)c1cnc(C2COc3ccccc3O2)nc1N (stereo not given)	HSF1 inhib -80, HSP90 refold inh 93, EBV LMP1 NFkB 71, TROY NFkB inh 81, TWEAK-Fn14 inh 102 | HSP90 inh confirm 88 | FLuc counter 80
CC(=O)NCCN=Cc1sc2ccccc2c1O	HSP90 refold inh 19.7 | HSP90 inh confirm inactive | FLuc counter inactive
O=C(CCn1c(=S)[nH]c2ccccc2c1=O)NCCc1ccccc1	HSP90 refold inh 58.9 | HSP90 inh confirm inactive | FLuc counter inactive
O=C(O)c1ccc(COc2ccc3c4c(c(=O)oc3c2)CCC4)o1	HSP90 refold inh 78 | HSP90 inh confirm 79 | FLuc counter 34
O=C(Oc1ccc(/C=N/Nc2ccccc2)cc1)c1ccccc1	none
N#CCCSc1ncnc2c1oc1ccccc12	HSP90 refold inh 26 | HSP90 inh confirm inactive | FLuc counter inactive
COc1ccc(-c2cnc(C(O)c3ccc(OC)c(F)c3)[nH]2)cc1 (stereo not given)	none (no result: HSF1 inhib, HSP90 refold inh, EBV LMP1 NFkB, HSF-1 act)
COc1ccc(OC)c(S(=O)(=O)Nc2ccccc2C)c1	none
Brc1ccc(C2Nc3cccc4cccc(c34)N2)o1	HSP90 refold inh 19 | HSP90 inh confirm inactive | FLuc counter inactive
COc1cc(/C=C2/NC(=O)N(Cc3ccccc3F)C2=O)ccc1Oc1ccc([N+](=O)[O-])cn1	none
CC(C)C(=O)N(Cc1cc(=O)[nH]c2ccccc12)c1ccccc1	HSP90 refold inh 80.6 | HSP90 inh confirm inactive | FLuc counter inactive
Cc1ccc(O)c(Nc2nc(-c3ccccc3)nc3ccccc23)c1	none
COc1ccc(C(=O)O/N=C(\N)c2ccccn2)cc1	HSF1 inhib -75, HSP90 refold inh 80, EBV LMP1 NFkB 81, TROY NFkB inh 84, TWEAK-Fn14 inh 103 | HSP90 inh confirm 86 | FLuc counter 92
Nc1cc2nn(-c3ccccc3)nc2cc1Cl	HSP90 refold inh 43 | HSP90 inh confirm 18 | FLuc counter inactive
Cc1ccccc1-n1c(C)cc(/C=C(\C#N)C(=O)NCC2CCCO2)c1C (stereo not given)	HSP90 refold inh 19.6, TROY NFkB inh 59.0, TWEAK-Fn14 inh 56.0 | HSP90 inh confirm 37.1 | FLuc counter 25.1
COC(=O)CC1(C(=O)OC)Nc2cc(Cl)c(Cl)cc2S(=O)(=O)N1O (stereo not given)	none (no result: HSF1 inhib, HSP90 refold inh, HSF-1 act)
Cc1cc(C(=O)N2CCCC(C)(C(=O)NS(=O)(=O)C3CC3)C2)n(C(C)(C)C)n1 (stereo not given)	none (no result: HSF1 inhib, HSP90 refold inh, EBV LMP1 NFkB, HSF-1 act)
O=C(Nc1ccc(F)c(Cl)c1)c1cc(C2CCCN(C(=O)CCc3ccccc3)C2)on1 (stereo not given)	none (no result: HSF1 inhib, HSP90 refold inh, EBV LMP1 NFkB, HSF-1 act)
COc1ccc(/C=C\C(=O)O[C@@H]2C(O)C(O[C@@H]3OC(C)[C@H](O[C@@H]4OCC(O[C@H]5O[C@H](CO)[C@@H](O)C(O)C5O)C(O)C4O)C(O)C3O)[C@H](OC(=O)[C@]34CCC(C)(C)C[C@@H]3C3=CCC5[C@@]6(C)CC(O)C(O[C@@H]7OC(CO)C(O)[C@H](O)[C@H]7O)[C@@](C)(C(=O)O)C6CC[C@@]5(C)[C@]3(CO)CC4)O[C@H]2C)cc1 (stereo not given in full)	none (no result: HSF1 inhib, HSP90 refold inh, HSF-1 act)
CC(C)c1ccc(/C=C2\SC(N3CCCC3)=NC2=O)cc1	HSP90 refold inh 19 | HSP90 inh confirm inactive | FLuc counter inactive
C[C@H]1CN([C@@H](C)CO)C(=O)c2cc(Br)cnc2O[C@@H]1CN(C)S(=O)(=O)c1cn(C)cn1	none (no result: HSF1 inhib, HSP90 refold inh, HSF-1 act)
COc1ccc(CNC(=S)Nc2ccc(-c3ccccc3)cc2)cc1	none
COCOCCn1cc(CN2CCS(=O)(=O)N(Cc3ccc(-c4ccc(Cl)c(Cl)c4)cc3)C(C(C)C)C2=O)nn1 (stereo not given)	none (no result: HSF1 inhib, HSP90 refold inh, HSF-1 act)
CC(=O)Nc1ccc(N/C=C/C(=O)c2ccco2)cc1	none
Cc1nnc(NC(=O)C2CCN(S(=O)(=O)c3cc([N+](=O)[O-])ccc3Cl)CC2)o1	none (no result: HSF1 inhib, HSP90 refold inh, HSF-1 act)
Clc1ccc2nc(N3CCCCC3)[nH]c2c1	none
Cc1cc(C(=O)COC(=O)c2ccncc2)c(C)n1Cc1ccco1	HSP90 refold inh 26.0, TWEAK-Fn14 inh 59.5 | HSP90 inh confirm 40.7 | FLuc counter 75.3
Cc1ccc(C)c(S(=O)(=O)Nc2ccccc2C(=O)Nc2cc(C)on2)c1	none
CCOC(=O)c1cn2nc(N3CCCC3)ccc2n1	HSP90 refold inh 34.1, EBV LMP1 NFkB 52.8, TWEAK-Fn14 inh 78.9 | HSP90 inh confirm 67.0 | FLuc counter 42.9
COc1ccc(-c2nc3c4ccccc4ccn3c2Cc2cccc(F)c2)cc1OC	none (no result: HSF1 inhib, HSP90 refold inh, EBV LMP1 NFkB, HSF-1 act)
CCc1nc2c(OCc3cccc(OC)c3)cccn2c1N(C)C(=O)c1ccc(OC)cc1	none (no result: HSF1 inhib, HSP90 refold inh, EBV LMP1 NFkB, HSF-1 act)
CCCc1nc2c(C)cc(C)cc2c(N)c1CC	none
O=S1(=O)CC(N2CCCCC2)CN1Cc1ccc(F)cc1 (stereo not given)	none (no result: HSF1 inhib, HSP90 refold inh, EBV LMP1 NFkB, HSF-1 act)
CCOc1ccc(OCc2cccc(C(=O)N3CCCCCC3)c2)cc1	HSP90 refold inh 28, EBV LMP1 NFkB 53 | HSP90 inh confirm 56 | FLuc counter 52
CC(C)c1ccc2oc(-c3cc(N)ccc3O)nc2c1	HSP90 refold inh 46, TROY NFkB inh 69, TWEAK-Fn14 inh 81 | HSP90 inh confirm 80 | FLuc counter 79
Cc1nc(NC(=O)c2ccccc2)sc1-c1csc(Nc2ccc(F)cc2)n1	HSP90 refold inh 44 (no result: EBV LMP1 NFkB, TROY NFkB inh, TWEAK-Fn14 inh) | HSP90 inh confirm 31 | FLuc counter inactive
COc1cc(/C=N/OCC(=O)NC2CCCCC2C)ccc1OCc1ccc(Cl)cc1 (stereo not given)	none
CN(C)c1cccc2c(/C=N/O)ccc(N(C)C)c12	HSP90 refold inh 52.0 | HSP90 inh confirm inactive | FLuc counter inactive
O=C(O)CCNC(=O)/C(=C/c1ccco1)NC(=O)c1ccco1	HSP90 refold inh 30.0 | HSP90 inh confirm inactive | FLuc counter inactive
CN(C)S(=O)(=O)c1ccc(NC(=O)c2ccncc2)cc1	HSP90 refold inh 42 | HSP90 inh confirm inactive | FLuc counter inactive
CNC(=O)N(O)C1N(NC(=O)Nc2ccccc2)C(=S)SC1(C)C (stereo not given)	none
CN1CCC(=NNC(=O)CN(c2cccc([N+](=O)[O-])c2)S(=O)(=O)c2ccccc2)CC1	none
COc1ccc(N2CCN(/C(=N\S(=O)(=O)c3ccccc3)Nc3nc(C)cc(C)n3)CC2)cc1	HSP90 refold inh 39.0 | HSP90 inh confirm inactive | FLuc counter inactive
Cc1cc(C)n2nc(-c3cccc(Br)c3)cc2n1	none
